The source of these data is PubChem BioAssay (NCATS).

Results filed as inconclusive are left out. Where a call stands in place of a potency, no number is given. Calls of active or inactive are those of the source. Calls come from the whole dose curve; as a rule, active = well fitted inhibition curve with a large enough effect; inconclusive = small, poorly fitted or top-dose-only effect; inactive = flat fitted curve, though single readings scatter.
Potency is the fitted concentration of half-maximal effect.

The assay in a line: P-glycoprotein substrates identified in KB-8-5-11 adenocarcinoma cell line, qHTS therapeutic library screen (AID 1346987). Note: nearly all actives have a fitted effect of over 65% in size. The conditions noted are these: KB-8-5-11 (P-gp overexpressing) viability, CellTiter-Glo, 72 h; series mostly up to 44.5 µM. In short, it runs like this:
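Steps: plate 500 KB-8-5-11 cells/well in DMEM + 10% FCS (colchicine removed); pin compounds in dose-response; incubate 72 h, 37 degree C, 5% CO2; add CellTiter-Glo, 5 min; read luminescence.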
For orientation: Quantitative high-throughput screening tests each substance at several concentrations.
Consider `COC(=O)C[C@H]1C(C)(C)[C@H](OC(=O)C(C)C)[C@@]2(O)C(=O)[C@]1(C)C1CC[C@]3(C)C(CC(=O)O[C@H]3c3ccoc3)[C@]13O[C@@H]32` (some centres not stated), for which the Potency entry is “inactive”.
Under `CC(C)(O)CC(CO)NC(=O)CC(O)CC(=O)Cc1ccccc1` (configuration not stated) stands “inactive”.
Take `C/C=C/C=C/C(=O)N1CC[C@]23c4ccccc4N[C@H]4N(C)c5cccc6c5[C@@]42CCN([C@H]6C2OC2(C)C)[C@H]13` (some centres not stated): the Potency result was “inactive”.
With `C=C1CCC[C@]2(C)CC[C@@H](C(=C)C(=O)O)[C@H](O)[C@@H]12` the entry was “inactive”.
Regarding `CO[C@H]1/C=C/C=C/C=C/C[C@H](OC(=O)[C@@H](C)NC(=O)C2CCCCC2)[C@H](C)[C@@H](O)/C(C)=C/CCc2cc(O)cc(c2)NC(=O)C1`, the Potency result is “inactive”.
Regarding `COc1c(/C=C/C(C)(C)O)ccc2c1C(=O)OCc1cc(C)cc(O)c1O2`, the Potency entry was “inactive”.
Under `CC(=O)NC1=NN(C(C)=O)C(C)(c2ccccc2)S1` (configuration not stated) stands 5.8 µM (active).
Under `CC1(O)CC(O)C2(O)C=COC(O[C@@H]3O[C@H](CO)[C@@H](O)[C@H](O)[C@H]3O)C12` (some centres not stated) stands “inactive”.
Regarding `CC(=O)OC1C(O)CC2(C)C(CCC(C)C23Cc2c(O)cc(CO)c(C=O)c2O3)C1(C)C` (configuration not stated), the Potency result is “inactive”.
With `Cc1cnc(Nc2ccc(F)cc2Cl)nc1-c1c[nH]c(C(=O)NC(CO)c2cccc(Cl)c2)c1` (configuration not stated) the figure was 3.66 µM (active); with `CC1CC2OC3(OC2C(C)(C)O)C1C1(C)CCC24CC25CCC(O[C@@H]2OC[C@@H](O)[C@H](O)[C@H]2O)C(C)(C)C5CC=C4C1(C)C3O` (some centres not stated), “inactive”.
Under `COC(=O)c1ccnc(-c2cc(C(=O)NCCc3ccccc3)ccn2)c1` stands “inactive”.
